Jurkat NFkB inh: lowers PMA/ionomycin-induced NF-kB signal in Jurkat cells. actives 0.53% (n = 330,000). inhibition, % at 4 µM. AID 435003. PMA/ionomycin-induced NF-kB luciferase reporter, luminescence; in the data active = inhibition above about 50%
esBAF inh: blocks esBAF chromatin remodeling in mouse ES cells | reporter increase, % at 12.5 µM | Bmi1-luciferase knock-in reporter, 24 h; 100% = twice the neutral-well signal | actives 2% (n = 350,000); in the data active = activation above about 40%;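 also: 0% = median of the plate's neutral control wells and 100% = double that signal; a rise in the Bmi1 reporter signal indicates esBAF inhibition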
SMARCA2 activ: SMARCA2 function activation, primary screen | MG213 cells, MMTV-luciferase reporter, dexamethasone, overnight | activation, % at 9.1 µM | actives 1% (n = 370,000); in the data active = activation above about 7.8%;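 also: 0% = vehicle wells and 100% = reference activator wells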
697 NFkB inh: lowers PMA/ionomycin-induced NF-kB signal in 697 B cells | actives 0.33% (n = 330,000) | inhibition, % at 4 µM | 697 B-cell NF-kB luciferase reporter, 16 h | AID 435022; in the data active = inhibition above about 35%
Gli-Sufu block: blocks Gli-Sufu signaling in a luciferase reporter; Sufu-KO-LIGHT fibroblasts, Gli luciferase reporter luminescence; AID 588413; actives 0.74% (n = 340,000); inhibition, % at 5 µM;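 active = inhibition above about 55%, limit read from the data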;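 also: 0% = DMSO-treated cells and 100% = wells with medium but no cells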
Gli antag conf: confirmation of Gli-SUFU pathway antagonists; shares compounds with Gli-Sufu block; Sufu-KO-LIGHT cells, Gli luciferase reporter, luminescence; inhibition, % at 5 µM; actives 40% (n = 2,500);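 active = mean inhibition at 5 µM reaching about 45%, limit read from the data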;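 also: plate controls were DMSO-treated cells for no effect and wells lacking cells for full effect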
SufuKO cytotox: cytotoxicity counter-screen for Gli-SUFU antagonists; actives 32% (n = 2,500); Sufu-KO-LIGHT cells cytotoxicity, ATP luminescence; shares compounds with Gli-Sufu block; cytotoxicity, % at 5 µM;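 active = mean cytotoxicity at 5 µM above about 25%, limit read from the data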;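 also: cells exposed to compound overnight for roughly 16 to 18 hours; plate controls were DMSO wells with cells for no effect and medium without cells for full effect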
Wnt3a cs: Wnt3a reporter inhibition counter-screen | inhibition, % at 6.25 µM | AID 651995 | Wnt-LIGHT cells, Wnt3a-driven luciferase reporter, luminescence | actives 20% (n = 2,500) | shares compounds with Gli-Sufu block;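 active = mean inhibition above about 25%, limit read from the data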
* hit, by the source's call; nt = not tested or not shown. Rows were chosen to be rich in hits. Some 3.3% of all compounds tested hit in one or more screens of this group.

SMILES	Jurkat NFkB inh	esBAF inh	SMARCA2 activ	697 NFkB inh	Gli-Sufu block	Gli antag conf	SufuKO cytotox	Wnt3a cs
COc1ccc(C(=O)N2CC(=O)Nc3ccccc32)cc1S(=O)(=O)N1CCCC1	1.9	nt	-4.0	4.0	4.8	nt	nt	nt
CC(C)n1c(NCCc2ccccc2)nc2c1c(=O)n(C)c(=O)n2C	22.7	nt	-4.7	-57.7	51.0	59.1*	37.8*	-5.1
CO[C@H]1CN(C)C(=O)c2cc(NC(=O)NC(C)C)ccc2OC[C@@H](C)N(Cc2ccccc2)C[C@H]1C	nt	0.7	nt	nt	nt	nt	nt	nt
C[N+]1(CC(=O)OC2CCCCCCCCCCC2)CCCC1	-2.2	nt	-1.6	-6.9	64.6*	55.9*	29.4*	-30.5
CN1/C(=C\C(=O)c2cncc(Br)c2)C(C)(C)c2ccccc21	10.4	nt	-2.4	-46.0	65.9*	69.5*	36.7*	15.0
Cn1cnc(CCNC(=O)C[C@@H]2CC[C@H]3[C@@H](COC[C@H](O)CN3C(=O)Nc3ccc(F)cc3)O2)c1	nt	9.0	nt	nt	nt	nt	nt	nt
O=C(NCC(c1ccco1)N1CCc2ccccc2C1)c1ccc(Cl)c([N+](=O)[O-])c1 (stereo not given)	-3.4	6.9	-0.1	15.7	-5.8	nt	nt	nt
O=C(Cc1ccc(Cl)cc1)N1CCN(c2ccccc2)CC1	-0.2	3.6	-1.0	-30.5	52.5	23.3	13.0	-40.2
COc1ccc(-c2cc(C(=O)N3CCCCCC3)c3ccccc3n2)cc1	-8.6	9.5	3.2	-27.3	50.1	16.0	21.6	-10.7
CC(=O)N1c2ccc(S(=O)(=O)N3CCC(C(=O)N4CCCCC4)CC3)cc2CC1C (stereo not given)	21.4	-7.7	-0.1	-9.4	54.6	49.0*	24.1	-4.5
CCN(CC)c1ccc(C=NNc2ccc([N+](=O)[O-])cn2)cc1	nt	nt	-1.4	nt	-111.1	nt	nt	nt
N#Cc1c(C(F)(F)F)cc(-c2ccccc2)nc1SCC(=O)Nc1sc2c(c1C#N)CCC2	8.2	nt	-1.9	-11.4	68.2*	76.3*	9.9	54.1*
CCCc1c(CC)c(=N)c2ccccc2n1C	-7.9	-9.7	nt	-49.1	51.5	58.8*	23.6	0.8
O=C(CCn1c(=O)oc2ccccc21)N1CCOCC1	-3.7	-9.1	-1.1	-1.1	-2.8	nt	nt	nt
CC[N+](C)(CC)CCC(c1ccccc1)C1CCCCC1 (stereo not given)	1.2	-0.8	-1.4	5.4	56.0*	49.8*	18.4	-19.4
CO[C@@H]1CN(C)C(=O)c2ccc(NC(C)=O)cc2OC[C@@H](C)N(Cc2cncnc2)C[C@@H]1C	nt	-2.4	nt	nt	nt	nt	nt	nt
CCOC(CNC(=O)c1cc2c(=O)n(CC)c3ccccc3c2s1)OCC	8.1	11.6	-1.3	15.9	10.6	nt	nt	nt
Nc1cc(N)c(OCC(F)(F)F)cc1OCC(F)(F)F	2.8	-12.9	nt	-7.4	68.0*	22.7	1.6	23.8
CCC(=O)Nc1cccc(-n2nnnc2SCC(=O)N2CCCCC2)c1	-15.4	nt	2.1	-1.2	59.4*	7.4	14.8	1.4
O=C(Nc1ccncc1)c1ccc2ccccc2c1	-38.5	nt	-0.1	2.1	-13.4	nt	nt	nt
Cc1ccc(-n2c(-c3ccccc3)c[n+]3c2CCC3)cc1	34.7	nt	-7.1	23.0	81.8*	84.3*	23.8	40.1*
CC(C)(C)NC(=O)c1cccc(NC(=O)c2ccc(NC(=O)c3ccco3)cc2)c1	-17.7	-1.5	-1.8	-13.1	75.2*	18.2	12.2	-87.4
CSc1nnc(Cn2c(=O)sc3ccccc32)n1-c1ccccc1C	6.4	-4.1	1.4	-11.9	51.8	23.5	0.2	-3.6
O=C(c1cc(COc2ccc3ncccc3c2)on1)N1CCC[C@H]1CO	7.8	nt	-3.6	-28.2	41.7	nt	nt	nt
O=C(Nc1ccc(C(F)(F)F)cc1)C1CCN(S(=O)(=O)c2ccc(N3CCCC3=O)cc2)CC1	45.6	-13.2	2.2	14.9	77.1*	79.0*	17.9	2.8
SMILES	Jurkat NFkB inh	esBAF inh	SMARCA2 activ	697 NFkB inh	Gli-Sufu block	Gli antag conf	SufuKO cytotox	Wnt3a cs
Cn1nc(-c2ccc(C(=O)Nc3ccc(F)cc3)cc2)c2ccccc2c1=O	-10.6	nt	nt	12.9	21.3	nt	nt	nt
CN(C)P(=O)(Nc1cccc2ccccc12)Nc1cccc2ccccc12	6.2	2.5	-1.8	-14.9	51.0	29.0	16.2	-34.0
CCCc1nc(SCC(=O)Nc2cc(C)on2)c2ccccc2n1	-10.0	11.3	-4.7	6.5	6.0	nt	nt	nt
CC(C)(C)c1ccc2c(c1)OC(C(=O)N/N=C\c1ccc[nH]1)CO2 (stereo not given)	6.1	-12.4	-2.5	-16.6	89.6*	91.5*	9.1	-13.7
CC(C)OP(=O)(Nc1cccc2ccccc12)OC(C)C	1.5	nt	-0.1	-8.4	34.2	nt	nt	nt
O=C(N/N=C/c1cc(Br)ccc1O)C(=O)Nc1ccccc1OC(F)(F)C(F)F	nt	-45.0	-2.5	nt	59.5*	73.1*	31.7*	58.1*
CCC(C)(C)NC(=O)C(c1ccccc1Cl)N(C(=O)CCC(=O)Nc1cc(C)on1)c1ccc(NC(C)=O)cc1 (stereo not given)	-17.3	-3.2	-3.1	4.7	54.1	9.8	28.3*	-19.1
CO[C@@H]1CN(C)C(=O)c2cc(NC(C)=O)ccc2OC[C@H](C)N(C(=O)C2CCCCC2)C[C@@H]1C	nt	-0.5	nt	nt	nt	nt	nt	nt
Cc1ccc(S(=O)(=O)N2CCN(C(=O)C3CCN(c4ncnc5sc(C)c(C)c45)CC3)CC2)c(C)c1	nt	-1.9	-1.9	nt	66.5*	60.4*	6.1	-42.0
C[C@H]1CN([C@@H](C)CO)S(=O)(=O)c2ccc(-c3cccc(C#N)c3)cc2O[C@@H]1CN(C)Cc1cccc(F)c1	nt	-8.8	nt	nt	nt	nt	nt	nt
COc1ccc2c(c1OC)C(C1c3c(cc4c(c3OC)OCO4)CCN1C)OC2=O (stereo not given)	6.5	-1.3	-2.1	-7.6	1.6	nt	nt	nt
COc1ccc(Cc2nnc(N/N=C/c3ccc(O)cc3)[nH]c2=O)cc1OC	14.8	nt	-6.3	-53.1	82.0*	84.8*	28.7*	73.3*
Cc1ccc2[nH]c3c(N4CCN(Cc5ccccc5)CC4)ncnc3c2c1	15.4	-33.1	-1.1	22.4	53.4	53.4*	37.3*	-5.2
CN1/C(=C\C(=O)C(F)F)C(C)(C)c2ccccc21	-9.8	-15.7	-1.3	-13.9	17.3	nt	nt	nt
CCS(=O)(=O)Nc1ccc2c(c1)C(=O)N(C)[C@@H]1CC[C@@H](CC(=O)NC)O[C@@H]1CO2	nt	-0.4	nt	nt	nt	nt	nt	nt
Nc1ncnc2c1ncn2[C@@H]1O[C@H](CO)[C@@H](O)[C@H]1O	0.5	5.6	-0.3	12.6	-17.2	nt	nt	nt

Screening data from PubChem BioAssay.
